VP16 counter = counter-screen for ROR gamma inhibitors: Gal4-VP16 reporter; Potency, µM (doses to about 53.6 µM), most hits filed as inhibitors; AID 2546; Drosophila S2 Gal4-VP16 UAS-luciferase, luminescence, 20 h; 310,000 compounds, 3.5% hits;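 also: Gal4-VP16 expression switched on by copper sulfate through the metallothionein promoter; nearly all actives have a fitted effect of over 50% in size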
TDP1 cell CPT = DT40-hTDP1 cell growth loss with CPT; chicken DT40 Tdp1-/-;hTDP1 cells + 20 nM CPT, ATP luminescence, 48 h; Potency, µM (top dose mostly 46.2 µM), most hits filed as inhibitors; 420,000 compounds, 12% hits; AID 686979; also: nearly all actives have a fitted effect of over 55% in size
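Chicken DT40 Tdp1-/- cells stably complemented with human TDP1 were seeded at 400 cells/well in medium containing 20 nM camptothecin, exposed to pin-transferred compounds, and grown at 37 °C for at least 48 hr. Viability was read as ATP luminescence.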
RORgamma inh = blocks mouse ROR gamma transcriptional activity. Drosophila S2 Gal4-RORgamma UAS-luciferase reporter, 20 h. P51450. 310,000 compounds, 5.4% hits. Potency, µM (highest dose often 53.6 µM), actives largely listed as inhibitors; also: nearly all actives have a fitted effect of over 60% in size
Target sequence (P51450 whole entry, looked up, the tested form may be a part): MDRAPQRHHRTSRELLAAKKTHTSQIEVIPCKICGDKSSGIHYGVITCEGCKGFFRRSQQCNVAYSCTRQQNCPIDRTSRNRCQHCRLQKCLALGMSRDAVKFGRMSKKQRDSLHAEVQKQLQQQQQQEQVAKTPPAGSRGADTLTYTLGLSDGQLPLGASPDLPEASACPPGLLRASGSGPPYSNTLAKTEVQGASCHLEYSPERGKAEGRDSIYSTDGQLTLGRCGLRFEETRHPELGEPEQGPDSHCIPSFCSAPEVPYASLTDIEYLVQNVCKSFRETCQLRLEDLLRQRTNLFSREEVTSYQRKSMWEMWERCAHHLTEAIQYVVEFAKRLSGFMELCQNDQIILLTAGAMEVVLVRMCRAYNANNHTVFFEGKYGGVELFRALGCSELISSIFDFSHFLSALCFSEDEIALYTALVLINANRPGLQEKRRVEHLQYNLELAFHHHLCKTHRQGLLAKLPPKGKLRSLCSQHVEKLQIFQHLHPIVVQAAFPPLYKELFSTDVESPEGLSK
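Drosophila S2 cells stably expressing Gal4-DBD/mouse RORγ fusion under metallothionein promoter plus UAS-luciferase; compound 1 h, then 700 uM CuSO4 induction for 20 h at ambient temperature; inhibition read as reduced luminescence.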
TDP1 cell noCPT = qHTS for Inhibitors of human tyrosyl-DNA phosphodiesterase 1 (TDP1): qHTS in cells in absence of CPT | DT40 Tdp1-/- hTDP1 cells, no CPT, ATP luminescence, 48 h | AID 686978, 2013 | Potency, µM (doses to about 46.2 µM), usual class: inhibitors | 420,000 compounds, 15% hits; also: nearly all actives have a fitted effect of over 55% in size
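Luminescent ATP content (CellTiter-Glo) served as the growth readout. Knockout chicken DT40 cells expressing human TDP1 were exposed to compounds without camptothecin for a minimum 48 hr at 37 °C.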
TDP1 inh = blocks human tyrosyl-DNA phosphodiesterase 1. Q9NUW8. recombinant TDP1, AlphaScreen DNA substrate cleavage. Potency, µM (titrated, usually from 130 µM), actives largely listed as inhibitors. 350,000 compounds, 0.28% hits; also: nearly all actives have a fitted effect of over 40% in size
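Recombinant E. coli-expressed Tdp1 (1 nM) preincubated with compound 15 min at RT, then 5'-biotin/3'-phosphotyrosine-FITC DNA substrate (15 nM) added for 5 min. AlphaScreen beads (10 ug/ml) added, 10 min RT; tyrosine-FITC cleavage read as signal loss.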
Numbers stand for hits; – = inactive; ? = inconclusive; · = no result given; [ ] = remark or other dose. An excerpt weighted towards active compounds, which were near 19% of everything screened. Calls follow the shape of the dose curve; as a rule, active = well fitted curve in the direction sought with a large enough effect; inconclusive = small, poorly fitted or top-dose-only effect, or another doubt; inactive = no such curve, though single readings can be large; an effect the other way counts as inactive or inconclusive.

SMILES	VP16 counter	TDP1 cell CPT	RORgamma inh	TDP1 cell noCPT	TDP1 inh
C#Cc1cccc(Nc2ncnc3cc(OCCOC)c(OCCOC)cc23)c1	–	?	–[10 µM]	13µM	–
COc1cc(NC(=O)C2CC(=O)N(Cc3ccco3)C2)cc(OC)c1 (stereo not drawn)	·	–	·	–	·
N#C/C(C(=O)Oc1ccccc1)=C1\C=CC=CN1	–	–	–	–	–
O=C(NC12CC3CC(CC(C3)C1)C2)C1CC(=O)N(c2ccccc2)C1 (stereo not drawn)	–	–	–	–	–
CCOC(=O)[C@]12CCC=C1N(CCC1=CCCCC1)C(=O)[C@H](CC(=O)NCCCN1CCCC1=O)C2	·	–	·	–	·
O=C(Nc1ccc(F)cc1)C(CCc1ccccc1)N1CCN(c2cccc(C(F)(F)F)n2)CC1 (stereo not drawn)	·	18.4µM	·	?	·
CC1CCN(S(=O)(=O)c2ccc(C(=O)Nc3nnc(-c4ccccn4)o3)cc2)CC1	–	?	–	?	–
O=C(COc1ccccc1)Nc1c(C(=O)N2CCN(c3ccc(F)cc3)CC2)oc2ccccc12	·	?	·	?	–
COc1cc(-c2ccc(NC(=O)CN3CCC(C)CC3)c(OC)c2)ccc1NC(=O)CN1CCC(C)CC1	–	23µM	?	18µM	–
COc1ccc(-c2n[nH]c(C)c2-c2cnn(-c3ccccc3)c2)c(O)c1	?	–	–	–	–
CCCCN(CC)CCNC(=O)c1ccc2c(Cl)c3c(nc2c1)CCC3	–	?	–	16.4µM	·
Cn1c(=O)c2c(SCc3ccccn3)nc(CC(C)(C)C)nc2n(C)c1=O	–	21µM	–	21µM	–
CCn1cc2nc(SCC(=O)Nc3ccc(OC)c(OC)c3)n(Cc3ccc(Cl)cc3)c(=O)c2n1	·	18µM	·	?	–
CC(=O)/C(=C(/O)c1ccccc1)c1nc2ccccc2[nH]1	–	–	–	–	–
OC(CSc1ccccc1)CN1CCN(c2cccc(Cl)c2)CC1 (stereo not drawn)	·	?	·	21µM	·
Cc1ccc(-c2noc(CSc3ccccc3)n2)cc1	2µM	–	?	–	·
CC(C)(C)c1ccc(C(=O)Nc2ccc(S(=O)(=O)Nc3cnc4ccccc4n3)cc2)cc1	–	–	?	–	·
CN(C)CCN(C(=O)c1ccc2c(c1)OCCO2)c1nc2cc3c(cc2s1)OCO3	–	–	–	–	–
CC1C(=O)Nc2ccccc2N1C(=O)C1CC1 (stereo not drawn)	–	–	–	–	–
COc1ccc(NC(=O)CCCc2ccccc2)cc1OC	–	–	–	–	–
COc1ccccc1CNC(=O)c1cc2cc3ccc(Cl)cc3nc2o1	·	–	·	–	–
COc1cccc(Nc2nc3ccc(C(=O)c4ccccc4)cc3n3cnnc23)c1	–	–	–	?	·
CC(C)c1ccc(NC(=O)c2ccc3c(c2)CCCN3S(C)(=O)=O)cc1	·	6.5µM	·	4.1µM	–
Cc1ccc(CCc2nnc(SCC(=O)Nc3cccc(Cl)c3)n2-c2ccccc2)o1	?	?	?	13µM	–
COc1cc(C(=O)Nc2nc(-c3cccs3)cs2)cc(OC)c1OC	–	23µM	–	13µM	–
SMILES	VP16 counter	TDP1 cell CPT	RORgamma inh	TDP1 cell noCPT	TDP1 inh
c1ccc(-c2noc(-c3ccco3)n2)nc1	?	?	?	?	–
COc1ccc(CNC(=O)CSc2nc3ccc(C)cc3[nH]2)cc1	–	?	–	?	·
O=C(CSc1cccc[n+]1[O-])CSc1cccc[n+]1[O-]	?	1µM	4µM	9.2µM	·
Cc1ccc(C)c(C(=O)CN2C(=O)C(=O)N(C3CCCC3)C2=O)c1	·	–	·	–	–
CC1(C)C2CCC1(C)C(SC(=N)N)C2 (stereo not drawn)	·	20.6µM	·	?	·
COc1ccc(C(=O)Nc2ccccc2-c2nc3ccccc3s2)c(OC)c1	·	18.4µM	·	16.4µM	–
COc1ccc(-c2sc(Nc3ccccc3)n[n+]2-c2ccc(F)cc2)c(C)c1C	–	7.3µM	?	10µM	·
CCCCCCCCCCCCOC(=O)C[N+](C)(C)C	–	–	?	–	·
O=[N+]([O-])c1c(Nc2ccc(O)cc2)cc(Cl)c2nonc12	4.5µM	1.3µM	5.6µM	1.3µM	·
O=C(c1cccc(F)c1)N1CCC2(CCCN(c3ncccn3)C2)CC1	–	–	–	?	·
CC(C)NC(=O)NNC(=O)Cn1nnc(-c2cccc(Cl)c2Cl)n1	–	–	31.6µM	–	–
O=C(OCc1c(-c2ccccc2)ncc2ccccc12)c1ccc(F)cc1	·	?	·	16µM	–
COc1ccc2[nH]cc(CCNc3nc(-c4ccccc4CN(C)C)nc4ccccc34)c2c1	–	20.6µM	–	20.6µM	–
Cc1ccc(NC(=O)[C@H](NC(=O)[C@@H]2Cc3ccccc3CN2)c2ccccc2)cc1C	–	–	–	?	–
CC(NC(=O)CCC(=O)Nc1ccccc1O)c1ccccc1 (stereo not drawn)	·	–	·	–	·
CCn1c(/C=C\c2ccccc2C)nc2ccccc2c1=O	–	23µM	–	13µM	–
CCN1CCN(c2ncnc3sc(C(=O)Nc4ccccc4F)c(C)c23)CC1	–	–	–	–	–
COc1ccc(CCNC(=O)c2ccc3c(c2)CCN3S(=O)(=O)c2ccccc2)cc1	·	3.66µM	·	20.6µM	–
COc1cc2cc(CN(CCc3ccccc3C)C(=S)NCCCN(C)C)c(=O)[nH]c2cc1OC	?	?	–	16µM	–
CCOC(=O)c1nn(-c2ccc(Cl)cc2)cc1O	–	?	–	–	·
CCOC(=O)c1c(C)[nH]c(C)c1C(=O)COC(=O)C1CCCN1S(=O)(=O)c1ccccc1F (stereo not drawn)	–	12µM	–	15µM	–
O=C(CSc1nncc2ccccc12)Nc1ccc(C(=O)O)cc1	–	–	–	–	–
N#Cc1nc(N2CCOCC2)nc(N2CCOCC2)n1	–	18.4µM	–	25.9µM	–
C=CCn1c(O)c(N=NC(=S)Nc2ccc(OC)cc2)c2ccccc21	3.98µM	3.66µM	3.16µM	4.61µM	–
COc1ccc(C(=O)N(Cc2ccco2)Cc2ccc(C)o2)cc1	·	21µM	·	21µM	–
CN(C)c1ccc(N2C(=O)CC(Sc3ccccc3C(=O)O)C2=O)cc1 (stereo not drawn)	16µM	13µM	?	?	–
CCn1cc2nc(SCc3cc(C)ccc3C)n(CCc3ccccc3)c(=O)c2n1	·	21µM	·	18µM	–
CCC(=O)N1CCc2cc(S(=O)(=O)CCC(=O)NCc3ccco3)ccc21	–	–	–	2.9µM	–

Screening data as filed in PubChem.
